Experimental data published in paper PMC9574860, “Chemical Toolkit for PARK7: Potent, Selective, and High-Throughput” (Journal of Medicinal Chemistry, 2022).
In all, about 7,900 compounds went through this assay and about 400 (5.1%) showed an effect of 50% or more. This is one part of a sample in which strong results are shown more often than they occur.

biological target: Parkinson's disease protein 7 (PARK7/DJ1) (human, UniProt Q99497); test: primary screen, percent inhibition; read as competition with a fluorescent probe by fluorescence polarization; higher = more effect of the substance; conditions: 100 µM
Sequence (Q99497 whole entry, looked up, the tested form may be a part): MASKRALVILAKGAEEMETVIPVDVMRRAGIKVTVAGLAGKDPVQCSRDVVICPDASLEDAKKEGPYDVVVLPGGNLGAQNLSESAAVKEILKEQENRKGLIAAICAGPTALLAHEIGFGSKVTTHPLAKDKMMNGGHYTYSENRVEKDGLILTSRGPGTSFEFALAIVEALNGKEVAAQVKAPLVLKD
Experimental: The screen was conducted using the conditions as described above in 1536-well plates (Corning 3724) with a reaction volume of 8 μL per well. The compound library containing 7887 covalent fragments was purchased at Enamine Ltd. and received as 100 mM DMSO stocks in 384 well LDV Echo plates (Labcyte LP-0200). Stock solutions of 0.26 μM PARK7 and 80 nM JYQ-107 were prepared. Using a Labcyte Echo550 acoustic dispenser, 8 nL of the DMSO stock solution of the library compounds was transferred from the source plates into the empty 1536-well screening plates to obtain a 100 μM final compound concentration. Next, PARK7 (6 μL, final concentration 0.2 μM) was dispensed using a Biotek MultiflowFX liquid dispenser and incubated for 2 h, followed by dispensing the probe JYQ-107 (2 μL, final concentration 20 nM). After 2 h incubation, the FP signal was recorded on a BMG Labtech PHERAstar plate reader (λex/em 480/520 nm). The relative loss of FP signal compared with reference controls was used to calculate the remaining enzyme activity.

SMILES	Inhibition % [%]
CC1CC1C(=O)N[C@H]1CC[C@@H](CS(=O)(=O)F)C1 (stereo in doubt)	90.9
